# Measured values reported in PubChem BioAssay (EPA / NIEHS).
# Several values for one entry are separate records, joined by “and”; a condition that tells them apart may be missing. Equal values may be shown once. Records with an inconclusive call do not appear. Some compounds were tested as several samples or in several runs, with calls that do not always agree. Activity calls are given as the source filed them. The calls were made as follows: active = hit-call score of the fitted dose curve at least 0.9, where 1 is the maximum; inconclusive = response in the unintended direction; inactive = score below 0.9.
# Test: ACEA_ER_80hr: ACEA Biosciences xCELLigence Real-Time Cell Analysis on Estrogen Receptor Agonism for Proliferation (AID 2282667)
# Details: T47D proliferation, impedance (xCELLigence), 80 h
# Experimental: ACEA_ER is a cell-based, single-readout assay that uses T47D, a human breast cell line, with measurements taken at 80 hours after chemical dosing in a 96-well plate, although TO2 (mc0.srcf) used a 384-well plate. Differences in plate size can be ignored given data normalization.ACEA_ER_80hr is one of two assay component(s) measured or calculated from the ACEA_ER assay. It is designed to make measurements of real-time cell-growth kinetics, a form of growth reporter, as detected with electrical impedance signals by Real-Time Cell Electrode Sensor (RT-CES) technology.Data from the assay component ACEA_ER_80hr was analyzed into 1 assay endpoint. This assay endpoint, ACEA_ER_80hr_Positive, was analyzed in the positive analysis fitting direction relative to DMSO as the negative control and baseline of activity. Using a type of growth reporter, measures of the cells for gain-of-signal activity can be used to understand the signaling at the pathway-level as they relate to the gene ESR1. Furthermore, this assay endpoint can be referred to as a primary readout, because this assay has produced multiple assay endpoints where this one serves a signaling function. To generalize the intended target to other relatable targets, this assay endpoint is annotated to the nuclear receptor intended target family, where the subfamily is steroidal.
# The xCELLigence system Multi-E-Plate stations were used to measure the time-dependent response to chemicals. Each compound was tested in an eight-point, 1:4 serial dilution series starting at a maximum final concentration of 100 uM. A maximum starting concentration of 0.5% DMSO was present in the 100 uM chemical samples and was diluted along with the test article dilution series. The screen was performed in biological duplicate using two separate, 96-well, E-Plates 96 for each dilution series (n = 2). Positive controls (MG132 and E2) and a negative control (assay media) were tested in quadruplicate on each testing plate. […] Reference compounds were tested with 8 concentrations with 1:5 serial dilutions. All screening was carried out by ACEA Biosciences, Inc. (San Diego, CA). T-47D cells purchased from ATCC were maintained in RPMI1640 media supplemented with 10% characterized fetal bovine serum (FBS). […] Cells were then detached and seeded in E-Plates 96 in assay medium. After overnight monitoring of growth once every hour, compounds were added to […] cells and remained in the medium until the end of the experiment. Cellular responses were then recorded once every 5 min for the first 5 h, and once every hour for an additional 100 h.
Compound,outcome,AC50
Cc1cc(CCN2CCN(c3nsc4ccccc34)CC2)cc2c1NC(=O)CC2(C)C,inactive,
O=C(O)Cc1cc(I)c(Oc2cc(I)c(O)c(I)c2)c(I)c1,inactive,
Nc1cccc2c(N)cccc12,inactive,
O=c1c(-c2ccc(O)cc2)coc2cc(O)ccc12,,330 nM (active) and 318 nM (active) and 427 nM (active)
CC[C@H](c1ccc(O)cc1)[C@@H](CC)c1ccc(O)cc1,,6.89 nM (active) and 5.23 nM (active) and 2.6 nM (active)
CCCCCCCCCCCCCCCS(=O)(=O)Oc1ccccc1,inactive,
OC1CCC(C2CCCCC2)CC1 (stereo not given),inactive,
CCN(CC)CCNc1ccc(CNC=O)c2sc3ccc(OC)cc3c(=O)c12,inactive,
O=C(/C=C/c1ccc(O)cc1)CC(=O)/C=C/c1ccc(O)cc1,inactive,
CC(=O)NC1(c2cccc(F)c2)CCN(CC[C@@]2(c3ccc(Cl)c(Cl)c3)CN(c3ccccc3)C(=O)CO2)CC1,inactive,
CCc1nn(C2CCCCC2)c2cc(C3(C#N)CCC(C(=O)O)CC3)ccc12 (stereo not given),inactive,
CC(C)(C)c1ccc(O)c(C(C)(C)C)c1,inactive,
O=C1OC2(c3ccccc31)c1cc(Br)c(O)c(Br)c1Oc1c2cc(Br)c(O)c1Br,inactive,20500 nM (active)
CCCCCCCCOC(=O)CCCCCCCCC(=O)OCCCCCCCC,inactive,
CCC(=C(c1ccc(O)cc1)c1ccc(OCCN(C)C)cc1)c1ccccc1,inactive,2.29 nM (active)
COC(=O)CCCCC(=O)OC,inactive,
c1ccc2c(c1)Cc1ccccc1-2,inactive,
C[C@@H]1C[C@H]2[C@@H]3CCC4=CC(=O)C=C[C@]4(C)[C@@]3(F)[C@@H](O)C[C@]2(C)[C@@]1(O)C(=O)COP(=O)(O)O,inactive,685 nM (active)

Compound,outcome,AC50
O=[N+]([O-])c1ccc(O)cc1,inactive,
CCCCCCCCCCCCc1ccccc1S(=O)(=O)O,inactive,
C#C[C@]1(O)CC[C@H]2[C@@H]3CCC4=CC(=O)CC[C@@H]4[C@H]3CC[C@@]21C,,3.95 nM (active) and 5.39 nM (active) and 91.8 nM (active)
ClC1=C(Cl)C(Cl)(Cl)C(Cl)=C1Cl,inactive,
c1ccc2cc3c(ccc4ccccc43)cc2c1,inactive,11.7 µM (active) and 2.92 µM (active)
OCCC(F)(F)C(F)(F)C(F)(F)C(F)(F)C(F)(F)C(F)(F)C(F)(F)C(F)(F)F,inactive,
CCCCCCCCCCCCCC[N+](C)(C)C,,128 nM (active) and 101 nM (active)
COCC(C)OCC(C)O (stereo not given),inactive,
Cc1oc(-c2ccccc2)nc1CCOc1ccc(C[C@H](Nc2ccccc2C(=O)c2ccccc2)C(=O)O)cc1,inactive,
CCCCOCCO,inactive,
Oc1cc2ccccc2c2ccccc12,inactive,
NC(=O)N1C(=O)C(C(=O)c2cc(Cl)cs2)c2cc(F)c(Cl)cc21 (stereo not given),inactive,
C=C(C)C(=O)OCCC(F)(F)C(F)(F)C(F)(F)C(F)(F)C(F)(F)C(F)(F)F,inactive,
CCCCC(CC)COC(=O)CCCCC(=O)OCc1ccccc1 (stereo not given),inactive,
c1ccc2c(c1)ccc1ccccc12,inactive,
CC(C)(C)CC(C)(C)c1ccc(O)c(-n2nc3ccccc3n2)c1,inactive,
CC(C)(C)c1cccc(C(C)(C)C)c1O,inactive,
CN1CCN(c2ccccc2/C=C2\SCCN(c3ccc(Cl)c(Cl)c3)C2=O)CC1,inactive,
